The values that follow come from ChEMBL document CHEMBL3988442, “University of Dundee, Small-Polar-MMV Screening Library” (2021).

Structures are written as SMILES. For some of these results: Potency and affinity values are given separately.

Common to all, as to set-up: scale not given: direction of the effect not stated beside the values
The target of experiment [1] is Protein translocase subunit SecA (Escherichia coli (strain K12)) (UniProt P10408). Nature of the experiment: Assay to Identify E. coli SecA ATPase Inhibitors. To be noted: 30 µM. It counts as functional.
Experiment [2] has as its target T1, Ubiquitin-activating enzyme e1, putative (Leishmania donovani (strain BPK282A1)) (UniProt E9BSI1).
T1 sequence (whole entry): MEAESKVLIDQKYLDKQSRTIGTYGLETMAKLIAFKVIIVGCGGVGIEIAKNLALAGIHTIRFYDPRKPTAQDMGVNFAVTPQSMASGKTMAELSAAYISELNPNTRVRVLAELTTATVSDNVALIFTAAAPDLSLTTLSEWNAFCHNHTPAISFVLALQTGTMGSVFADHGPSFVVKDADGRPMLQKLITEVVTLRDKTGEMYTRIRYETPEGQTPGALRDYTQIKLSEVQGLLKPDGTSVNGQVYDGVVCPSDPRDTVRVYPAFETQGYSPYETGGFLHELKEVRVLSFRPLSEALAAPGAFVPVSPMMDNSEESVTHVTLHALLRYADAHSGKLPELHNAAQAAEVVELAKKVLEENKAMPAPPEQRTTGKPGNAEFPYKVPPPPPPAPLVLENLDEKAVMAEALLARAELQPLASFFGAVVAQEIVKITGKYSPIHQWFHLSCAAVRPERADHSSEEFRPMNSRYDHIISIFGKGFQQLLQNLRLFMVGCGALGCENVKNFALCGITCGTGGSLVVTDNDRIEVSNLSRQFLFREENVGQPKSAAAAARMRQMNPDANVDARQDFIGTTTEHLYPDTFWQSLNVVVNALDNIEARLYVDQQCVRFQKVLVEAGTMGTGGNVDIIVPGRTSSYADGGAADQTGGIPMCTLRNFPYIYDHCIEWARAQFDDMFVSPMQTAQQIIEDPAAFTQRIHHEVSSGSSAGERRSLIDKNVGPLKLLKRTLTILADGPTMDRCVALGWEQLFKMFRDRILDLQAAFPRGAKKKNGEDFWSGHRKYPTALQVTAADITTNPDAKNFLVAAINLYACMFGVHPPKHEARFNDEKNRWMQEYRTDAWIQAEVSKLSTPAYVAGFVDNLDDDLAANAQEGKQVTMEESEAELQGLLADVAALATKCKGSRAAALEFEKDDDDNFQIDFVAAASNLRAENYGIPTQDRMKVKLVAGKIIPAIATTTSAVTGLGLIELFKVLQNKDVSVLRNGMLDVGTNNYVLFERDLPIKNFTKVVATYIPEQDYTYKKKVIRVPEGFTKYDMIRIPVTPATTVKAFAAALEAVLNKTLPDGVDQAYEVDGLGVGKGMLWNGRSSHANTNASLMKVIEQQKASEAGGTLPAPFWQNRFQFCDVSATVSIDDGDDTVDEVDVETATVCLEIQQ
Nature of the experiment: Leishmania donovani Ubiquitin Activating Enzyme (LdE1). The format is functional. Conditions: 30 µM.

Experiment [3] deals with AMP-activated protein kinase, AMPK (Homo sapiens) (UniProt P54646+O43741+P54619+Q9UGJ0+Q9Y478+Q13131+Q9UGI9). The experiment is described as follows: AMP-dependent Kinase enzyme assay. An in vitro enzyme assay that detects ADP turnover that is directly proportional to AMPK activity. This uses naive AMPK that is activated during the assay with MK-8722. The format is functional. Conditions: 30 µM.

The target of experiment [4] is Sialic acid-binding Ig-like lectin 9 (Homo sapiens) (UniProt Q9Y336). Nature of the experiment: Hs-Siglec9 ALPHAscreen SOP 20170721. To be noted: 10 µM. Background: Alpha assays give light when donor and acceptor beads are brought close together.
Another experiment has as its system Trypanosoma cruzi. The experiment is described as follows: Trypanosoma cruzi phosphomannomutase and mannose-1-phosphate guanylyltransferase assay. Conditions: 10 µM. The format is functional.
The target in experiment [5] is T2, Arginase-2, mitochondrial (Homo sapiens) (UniProt P78540).
T2 sequence (whole entry): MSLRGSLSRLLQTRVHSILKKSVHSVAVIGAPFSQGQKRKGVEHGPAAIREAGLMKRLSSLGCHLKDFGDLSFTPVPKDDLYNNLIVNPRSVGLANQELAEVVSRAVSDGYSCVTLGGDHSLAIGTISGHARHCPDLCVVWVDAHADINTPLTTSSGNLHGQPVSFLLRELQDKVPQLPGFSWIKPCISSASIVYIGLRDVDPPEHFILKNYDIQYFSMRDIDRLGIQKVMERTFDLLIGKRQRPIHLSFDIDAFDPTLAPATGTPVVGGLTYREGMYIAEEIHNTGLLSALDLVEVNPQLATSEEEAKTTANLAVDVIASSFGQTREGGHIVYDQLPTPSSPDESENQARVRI
Nature of the experiment: in vitro enzyme assay to detect the production of urea directly proportional to the activity of Arginase II. Further: in the data most compounds retested in dose-response had high values. It counts as functional. To be noted: 33.3 µM.

For experiment [6], the target named is T3, Proteasome subunit beta (Trypanosoma cruzi) (UniProt O96673).
T3 sequence (whole entry): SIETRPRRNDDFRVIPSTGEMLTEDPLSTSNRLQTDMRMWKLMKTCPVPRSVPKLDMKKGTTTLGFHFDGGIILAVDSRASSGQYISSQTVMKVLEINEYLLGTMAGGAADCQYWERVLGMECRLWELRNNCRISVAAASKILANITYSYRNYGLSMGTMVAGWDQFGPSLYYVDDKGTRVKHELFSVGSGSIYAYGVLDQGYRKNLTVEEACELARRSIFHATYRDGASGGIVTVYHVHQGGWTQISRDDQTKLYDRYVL
Nature of the experiment: Trypanosoma cruzi proteasome chymotrypsin-like activity (TcProtChymo) assay. Further: in the data most compounds retested in dose-response had high values. It counts as functional. To be noted: 9.37 µM.

A further experiment is filed under the species Homo sapiens. The experiment is described as follows: To identify inhibition of the IFN signalling (Jak-Stat) pathway via expression of an eGFP reporter gene under the control of an IFN-stimulated response element (ISRE) containing MxA promoter. The format is functional. Conditions: 30 µM. In general terms: In a reporter assay the amount or activity of a reporter protein is the signal.

Experiment [7] addresses T4, Tyrosyl-tRNA synthetase, putative (Trypanosoma cruzi (strain CL Brener)) (UniProt Q4DSP6).
T4 sequence (whole entry): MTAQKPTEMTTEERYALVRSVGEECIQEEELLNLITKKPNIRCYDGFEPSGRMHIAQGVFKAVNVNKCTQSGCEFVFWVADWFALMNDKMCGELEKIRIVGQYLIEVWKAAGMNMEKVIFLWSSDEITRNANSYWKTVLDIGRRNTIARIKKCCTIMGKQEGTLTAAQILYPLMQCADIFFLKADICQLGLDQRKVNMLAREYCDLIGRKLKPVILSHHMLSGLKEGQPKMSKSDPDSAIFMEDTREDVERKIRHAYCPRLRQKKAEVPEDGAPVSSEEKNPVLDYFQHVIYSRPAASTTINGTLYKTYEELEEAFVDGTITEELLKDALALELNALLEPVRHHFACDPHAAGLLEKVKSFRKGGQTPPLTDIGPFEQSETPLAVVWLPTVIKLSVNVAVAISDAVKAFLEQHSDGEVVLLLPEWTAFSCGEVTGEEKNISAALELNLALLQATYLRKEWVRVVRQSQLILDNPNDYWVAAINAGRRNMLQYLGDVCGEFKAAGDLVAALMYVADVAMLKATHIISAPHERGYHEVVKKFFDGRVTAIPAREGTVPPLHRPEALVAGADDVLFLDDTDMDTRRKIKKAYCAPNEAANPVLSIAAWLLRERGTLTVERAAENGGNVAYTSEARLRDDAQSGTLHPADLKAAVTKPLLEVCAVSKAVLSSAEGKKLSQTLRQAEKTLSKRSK
The experiment is described as follows: Trypanosoma cruzi tyrosyl tRNA synthetase (TcYRS) _High Tyrosine SOP. Further: in the data most compounds retested in dose-response had high values. It counts as functional. Conditions: 30 µM.

Experiment [8] concerns the target T4, Tyrosyl-tRNA synthetase, putative (Trypanosoma cruzi (strain CL Brener)). Nature of the experiment: Trypanosoma cruzi tyrosyl tRNA synthetase (TcYRS) SOP. The format is functional. To be noted: 30 µM.
Experiment [9] addresses Chromo domain-containing protein 1 (Saccharomyces cerevisiae (strain ATCC 204508 / S288c) (Baker's yeast)) (UniProt P32657). Nature of the experiment: ScCHD-1 Enzyme Inhibition Assay. Further: in the data most compounds retested in dose-response had high values. It counts as functional. To be noted: 30 µM.

Protein translocase subunit SecA (Escherichia coli (strain K12)), sequence (P10408 whole entry): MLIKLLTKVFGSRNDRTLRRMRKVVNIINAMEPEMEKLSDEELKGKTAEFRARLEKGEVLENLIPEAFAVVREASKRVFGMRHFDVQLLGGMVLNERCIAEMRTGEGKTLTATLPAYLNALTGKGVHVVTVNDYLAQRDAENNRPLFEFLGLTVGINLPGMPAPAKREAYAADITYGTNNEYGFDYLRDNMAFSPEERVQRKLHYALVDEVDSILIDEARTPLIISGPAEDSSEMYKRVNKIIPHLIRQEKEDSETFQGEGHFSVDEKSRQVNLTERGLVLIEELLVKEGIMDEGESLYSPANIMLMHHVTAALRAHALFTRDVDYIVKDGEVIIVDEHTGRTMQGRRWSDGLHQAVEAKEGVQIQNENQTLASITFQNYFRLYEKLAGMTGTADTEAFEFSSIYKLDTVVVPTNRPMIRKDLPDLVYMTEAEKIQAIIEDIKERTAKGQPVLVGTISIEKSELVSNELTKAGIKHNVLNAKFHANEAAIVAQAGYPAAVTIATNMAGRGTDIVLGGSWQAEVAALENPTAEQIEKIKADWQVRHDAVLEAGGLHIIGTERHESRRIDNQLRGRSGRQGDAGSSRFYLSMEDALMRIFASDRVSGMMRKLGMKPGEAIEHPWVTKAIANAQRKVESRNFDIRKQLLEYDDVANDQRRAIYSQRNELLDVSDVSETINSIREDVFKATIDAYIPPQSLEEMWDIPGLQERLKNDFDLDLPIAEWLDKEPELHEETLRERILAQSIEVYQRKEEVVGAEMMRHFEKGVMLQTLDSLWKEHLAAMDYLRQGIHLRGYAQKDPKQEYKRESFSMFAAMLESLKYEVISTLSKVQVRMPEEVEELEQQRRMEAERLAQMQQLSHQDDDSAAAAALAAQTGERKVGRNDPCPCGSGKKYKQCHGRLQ
Chromo domain-containing protein 1 (Saccharomyces cerevisiae (strain ATCC 204508 / S288c) (Baker's yeast)), sequence (P32657 whole entry, the tested form may be a part): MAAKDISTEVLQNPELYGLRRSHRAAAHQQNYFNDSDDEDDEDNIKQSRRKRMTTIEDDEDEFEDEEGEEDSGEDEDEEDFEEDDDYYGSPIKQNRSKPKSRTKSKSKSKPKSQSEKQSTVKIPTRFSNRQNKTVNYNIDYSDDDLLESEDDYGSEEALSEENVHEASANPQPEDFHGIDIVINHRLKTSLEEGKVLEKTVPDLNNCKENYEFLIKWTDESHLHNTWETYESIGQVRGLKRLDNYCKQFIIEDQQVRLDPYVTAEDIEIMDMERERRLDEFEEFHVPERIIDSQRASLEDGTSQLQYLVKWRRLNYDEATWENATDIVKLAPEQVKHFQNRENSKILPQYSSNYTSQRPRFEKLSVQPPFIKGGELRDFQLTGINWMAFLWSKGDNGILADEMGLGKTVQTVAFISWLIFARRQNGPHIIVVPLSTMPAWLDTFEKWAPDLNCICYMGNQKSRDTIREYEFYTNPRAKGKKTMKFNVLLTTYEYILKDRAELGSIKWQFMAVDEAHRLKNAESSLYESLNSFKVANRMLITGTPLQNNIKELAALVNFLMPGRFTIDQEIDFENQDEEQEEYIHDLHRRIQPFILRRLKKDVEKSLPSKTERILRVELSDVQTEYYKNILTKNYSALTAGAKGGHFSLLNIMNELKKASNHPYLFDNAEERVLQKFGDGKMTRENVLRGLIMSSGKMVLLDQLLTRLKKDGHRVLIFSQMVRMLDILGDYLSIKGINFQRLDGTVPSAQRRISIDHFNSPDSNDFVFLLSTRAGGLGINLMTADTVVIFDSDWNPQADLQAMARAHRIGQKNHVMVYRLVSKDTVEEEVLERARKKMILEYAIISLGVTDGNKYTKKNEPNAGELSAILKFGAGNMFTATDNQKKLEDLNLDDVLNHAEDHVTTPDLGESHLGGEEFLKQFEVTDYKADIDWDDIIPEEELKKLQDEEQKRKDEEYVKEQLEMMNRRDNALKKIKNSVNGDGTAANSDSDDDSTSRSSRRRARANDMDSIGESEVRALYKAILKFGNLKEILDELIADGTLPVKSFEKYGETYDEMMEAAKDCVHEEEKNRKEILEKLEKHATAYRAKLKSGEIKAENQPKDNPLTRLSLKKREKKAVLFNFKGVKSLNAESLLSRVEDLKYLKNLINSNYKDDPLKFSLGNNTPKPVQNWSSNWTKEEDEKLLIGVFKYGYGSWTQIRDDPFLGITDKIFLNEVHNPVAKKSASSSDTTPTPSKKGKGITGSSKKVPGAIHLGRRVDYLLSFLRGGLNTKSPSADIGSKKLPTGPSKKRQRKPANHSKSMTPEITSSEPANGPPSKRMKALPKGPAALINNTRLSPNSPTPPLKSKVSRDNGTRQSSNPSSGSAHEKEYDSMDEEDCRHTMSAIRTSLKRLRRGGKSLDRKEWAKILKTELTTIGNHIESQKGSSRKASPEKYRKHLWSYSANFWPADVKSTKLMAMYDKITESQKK
Sialic acid-binding Ig-like lectin 9 (Homo sapiens), sequence (Q9Y336 whole entry): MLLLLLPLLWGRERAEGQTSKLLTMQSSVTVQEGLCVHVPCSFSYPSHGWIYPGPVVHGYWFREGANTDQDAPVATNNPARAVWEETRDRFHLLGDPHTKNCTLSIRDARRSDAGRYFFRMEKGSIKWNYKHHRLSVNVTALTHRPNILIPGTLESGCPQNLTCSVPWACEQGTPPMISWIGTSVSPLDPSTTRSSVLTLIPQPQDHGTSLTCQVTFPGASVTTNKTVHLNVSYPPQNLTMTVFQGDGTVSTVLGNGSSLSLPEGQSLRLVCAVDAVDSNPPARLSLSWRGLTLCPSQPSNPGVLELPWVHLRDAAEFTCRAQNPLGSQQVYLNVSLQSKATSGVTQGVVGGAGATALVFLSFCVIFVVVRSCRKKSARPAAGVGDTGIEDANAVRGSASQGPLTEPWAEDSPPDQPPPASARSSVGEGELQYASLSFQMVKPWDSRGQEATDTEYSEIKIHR

In the case of `Cc1ccccc1C(=O)N1CCOC2(CNCCOC2)C1` (stereo unspecified), the Percent Effect was -0.256% in [1]; 2.7% in [2]; -1.58% in [3]; 2.44% in [4]; -2.51% with Trypanosoma cruzi; -1.43% in experiment [5]. The Percent Effect was 17.8% in [6]; 11.5% in the experiment listed under Homo sapiens; 1.59% in experiment [7]; 9.76% in experiment [8]; -3.15% in [9].

Turning to `CSCCC(=O)N1CCC(Oc2cc(C)ccc2F)(C(=O)O)CC1`, the Percent Effect in experiment [1] is -1.39%; in [2] it was -1.39%; in experiment [3] it was -5.71%; in experiment [4], -2.17%; in the experiment with Trypanosoma cruzi, -2.43%; in [5], -1.32%. Moreover, the Percent Effect was 0.351% in experiment [6]; -30.7% in the experiment listed under Homo sapiens; -2.1% in experiment [7]; 2.56% in experiment [8]; 2.79% in experiment [9].

As for `CN(C)[C@@H]1CCN(c2ncccn2)[C@H]1Cc1ccncc1`, the Percent Effect is -4.35% in [1]; 2.6% in experiment [2]; -0.281% in [3]; 0.217% in experiment [4]; 5.01% in the experiment on Trypanosoma cruzi; 1.38% in [5]. Also, the Percent Effect in experiment [6] was 2.5%; in the experiment listed under Homo sapiens it was -12.2%; in experiment [7] it was 1.07%; in experiment [8], 3.7%; in experiment [9] it was -1.65%.

Turning to `CC(C(=O)NCc1ccnc(N(C)C)c1)n1cncn1` (stereo unspecified), the Percent Effect in experiment [1] is -2.02%; in experiment [2], 2.7%; in experiment [3] it was -7.17%; in [4], 7.55%; in the experiment with Trypanosoma cruzi, 8.88%; in experiment [5], -0.476%. For the same compound, the Percent Effect was 17.2% in experiment [6]; -1.73% in the experiment listed under Homo sapiens; 5.82% in experiment [7]; 9.76% in experiment [8]; -3.72% in experiment [9].

Turning to `CC(C)(C)NC(=O)CNC(=O)CCc1ccccc1Br`, the Percent Effect is -3.98% in experiment [1]; 15.3% in experiment [2]; -5.91% in experiment [3]; 3.62% in experiment [4]; 4.37% with Trypanosoma cruzi; 23.4% in experiment [5]. For the same compound, the Percent Effect in [6] is 21.8%; in the experiment listed under Homo sapiens it was -3.55%; in experiment [7], 6.32%; in [8], 7.69%; in experiment [9], -2.98%.

With `CC(OCC(F)(F)F)C(=O)N1CCN(S(C)(=O)=O)CC1` (stereo unspecified), the Percent Effect in experiment [1] is -3.82%; in [2], 8.22%; in experiment [3], 1.32%; in [4] it was -5.16%; in the experiment on Trypanosoma cruzi, -3.92%; in experiment [5] it was 1.36%. Also, the Percent Effect in experiment [6] is 9.05%; in the experiment listed under Homo sapiens, 17.4%; in experiment [7] it was 6.45%; in experiment [8], 15%; in experiment [9], -6.7%.

Regarding `NC(=O)c1ccc(S(=O)(=O)NC2CCN(Cc3ccccc3)C2=O)cc1` (stereo unspecified), the Percent Effect is -3.79% in experiment [1]; 17.7% in experiment [2]; 9.8% in experiment [3]; 5.49% in [4]; 0.472% with Trypanosoma cruzi; -3.42% in [5]. For the same compound, the Percent Effect in experiment [6] is 0.901%; in the experiment listed under Homo sapiens, 2.7%; in experiment [7] it was 5.42%; in experiment [8], 11.4%; in [9], -6.86%.

`Cc1ccc(O)c(CNC2CCc3nc(C(C)C)nn3C2)n1` (stereo unspecified): the Percent Effect is -9.46% in experiment [1]; 13.2% in [2]; 2.66% in experiment [3]; 6.11% in experiment [4]; 3.02% in the experiment on Trypanosoma cruzi; -5.92% in [5]. Moreover, the Percent Effect in experiment [6] is 8.15%; in the experiment filed under Homo sapiens it was -5.66%; in experiment [7], 1.06%; in experiment [8], 10.4%; in experiment [9], -14.7%.

`CC(C)COCC(NC(=O)c1cc[nH]n1)c1ccco1` (stereo unspecified): the Percent Effect in experiment [1] was -5.65%; in experiment [2], 24.3%; in experiment [3], -9.5%; in experiment [4], 15.5%; with Trypanosoma cruzi it was 1.79%; in [5], -13.6%. Besides, the Percent Effect is 5.59% in experiment [6]; 19.5% in the experiment listed under Homo sapiens; 4.43% in experiment [7]; 18.5% in experiment [8]; -12.3% in experiment [9].

As for `N#Cc1cccnc1NCCNC(=O)N1CCCSCC1`, the Percent Effect in experiment [1] is -3.35%; in [2] it was 2.7%; in experiment [3], -4.19%; in experiment [4], 3.38%; in the experiment with Trypanosoma cruzi, 8.11%; in experiment [5] it was -2.38%. Also, the Percent Effect in experiment [6] is 14.3%; in the experiment filed under Homo sapiens, -19.3%; in experiment [7] it was 3.7%; in [8] it was 12.2%; in experiment [9], -6.59%.

Turning to `Cc1ccc(C(=O)N2CCSCC2)cc1NC(=O)NCCO`, the Percent Effect is -5.08% in [1]; 2.74% in [2]; 6.7% in [3]; 18.5% in experiment [4]; 1.39% with Trypanosoma cruzi; -1.2% in [5]. Further, the Percent Effect in experiment [6] was 9.68%; in the experiment filed under Homo sapiens, 15.2%; in experiment [7], 6.25%; in experiment [8] it was 11.1%; in [9] it was -3.9%.
